12 compounds from PubChem BioAssay (NCI) can be followed below.

This is part of a sample that, as a whole, favours compounds with a hit. Of some 83,000 tested, about 20% had one in any assay.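 Single-concentration screen, 48 h exposure, 96-well plates. Endpoint: percent growth. Below 10 = active.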 Activity calls are given as the source filed them.

The first assay has as its system MCF7 breast. Put plainly: NCI-60 one-dose screen, 48 h (100 = growth as untreated, 0 = no growth, -100 = all killed). Conditions: 10 µM unless noted.
With `COc1cccc(/C=C/[N+](=O)[O-])c1`, the growth was -11.2% (active).

In the case of `CC[C@H](C)[C@H](NC(=O)c1cccn1C)C(=O)N(C)[C@H](C[C@@H](OC(C)=O)c1nc(C(=O)N[C@@H](Cc2ccccc2)C[C@H](C)C(=O)OC)cs1)C(C)C`, the growth is 15% (inactive). In the case of `[Cl][Hg][n]1c(-c2ccco2)nc2ccccc21`, the growth was 74.9% (inactive). On the same count and under the same terms, the same measure for `COc1ccc2c(c1)c(-c1nc(-c3cn(C)c4ncccc34)cs1)cn2CCCCN1CCCCC1`: -76.5% (active).

The subject of another assay is HCT-116 colon. The assay is described as above. Conditions: 10 µM unless noted.
On to `Fc1c[c-]c(-c2ccccn2)c(F)c1.[CH3-].[Pt+2].c1ccc([PH+](c2ccccc2)c2ccccn2)cc1`, for which the growth was -43.8% (active). Consider `CC(=O)O[C@@H]1CC[C@]2(C)[C@H]3CC[C@]4(C)C(=O)CC[C@H]4[C@@H]3C[C@@H]3SC(N)=N[C@@]32C1`, for which the growth is 32.7% (inactive). As to `COc1cc2c(cc1OCc1ccccc1)C(CC(C)C)=[N+](C)CC2`, the growth is 85.2% (inactive).

Take `CC(C)=CCC[C@H](C(=O)O)[C@@H]1CC[C@]2(C)C3=C(CC[C@@]12C)[C@@]1(C)CC[C@H](O)C(C)(C)[C@@H]1CC3`: the growth was 78.5% (inactive). Same read-out and setting: next, `CC(C)=CCc1c(O)c(C(=O)CC(C)C)c(O)c2c(-c3ccccc3)cc(=O)oc12`: 36.8% (inactive); `Cc1ccc(C(Cc2ccccc2)NCCO)cc1` (configuration not stated): 90% (inactive). Turning to `O=C(O)CNC(=O)C(Cl)(Cl)Cl`, the growth was 107% (inactive). For the compound `COC(=O)[C@@H](C)C[C@H](Cc1ccccc1)NC(=O)c1csc([C@@H](C[C@H](C(C)C)N(C)C(=O)[C@@H](NC(=O)[C@H]2CCCCN2C)c2ccc(F)cc2)OC(C)=O)n1`, the growth was 3.28% (active).
